High-throughput results (PubChem BioAssay)
EWS-Fli block: EWS/Fli transcriptional activity inhibition | A673 NR0B1-luciferase reporter, viability-normalised | inhibition, % at 12.6 µM | 350,000 tested, 0.67% active;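 active = mean inhibition of at least 50% after viability correction, with every replicate also passing that limit; inconclusive = mean reaches 50% but only one of two replicates passes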;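 note: firefly luciferase signal divided by Alamar Blue viability fluorescence both relative to DMSO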
TWEAK-Fn14 inh: inhibitors of TWEAK-Fn14 interaction signaling; inhibition, % at 10 µM; 360,000 tested, 2% active; TWEAK-stimulated Fn14 reporter cells, luciferase luminescence, 8 h; AID 1159606; in the data active = inhibition above about 50%
LGR2 inh: Drosophila LGR2 receptor signaling inhibition | HEK293 LGR2, CRE-luciferase, bursicon-stimulated, 4 h | inhibition, % at 9.99 µM | 380,000 tested, 0.35% active | AID 720647;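 active = drop in luminescence signal, shown as inhibition above about 50% in the replicate tests, limit read from the data, passing the limit was not always enough; inconclusive = probably only some replicates passing the limit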;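 note: agonist challenge used bursicon conditioned medium at about half maximal strength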
TROY signal inh: inhibitors of TROY-dependent NF-kB signaling | Q293 LMP1-TROYcd NF-kB luciferase reporter, 4 h | inhibition, % at 10 µM | 360,000 tested, 0.98% active | AID 1347056;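 active = compounds whose plate-normalised and pattern-corrected inhibition of the luciferase reporter signal at the single screening dose is 50% or more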
LMP1 NFkB inh: inhibitors of Epstein-Barr LMP1-induced NF-kappaB reporter. inhibition, % at 12.5 µM. LMP1-induced NF-kappaB luciferase reporter cells, luminescence. AID 504558. 350,000 tested, 0.69% active; in the data active = inhibition above about 41%; inconclusive = no clear call, values can overlap the other calls;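 note: 0% = neutral control wells and 100% = reference inhibitor control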
Active calls of the source: *; u = inconclusive; x = no result given. Only some compounds are listed: those with a hit (about 2.5% of all), similar ones and a draw of the others.

SMILES	EWS-Fli block	TWEAK-Fn14 inh	LGR2 inh	TROY signal inh	LMP1 NFkB inh
COc1ccccc1-c1cn(CC[C@@H]2CC[C@@H](NC(=O)C3CC3)[C@H](CO)O2)nn1	-3	x	15	x	x
Cc1cc(=S)[nH]c2ccccc12	x	-14	6	9	63*
COCC(=O)N1[C@H](C(=O)N2CCCCC2)[C@@H](CO)[C@@H]2Cn3c(ccc(C4=CCCCC4)c3=O)[C@@H]21	5	x	-11	x	x
Cc1noc(C)c1S(=O)(=O)Nc1ccc2c(c1)CC(=O)N([C@@H](C)CO)C[C@H](C)[C@H](CN(C)S(C)(=O)=O)O2	-10	x	4	x	x
Fc1ccc(Nc2ccc3ccccc3n2)c(F)c1	14	52*	45	-2	-5
O=C1NC(=S)NC1=Cc1ccc2c(c1)CCC2	-8	-7	x	-41	93*
N/C(=N\OC(=O)c1cccc(Cl)c1)c1ccccn1	x	92*	73*	68*	17
C[C@@H]1CCCCO[C@H](CN(C)CC2CCCCC2)[C@H](C)CN([C@@H](C)CO)C(=O)c2cc(NS(=O)(=O)c3cccs3)ccc2O1	6	x	1	x	x
C/C=C/c1ccc(C2[C@H]3CNC[C@@H]2N3S(=O)(=O)Cc2ccccc2)cc1 (stereo not given in full)	x	x	1	x	x
Nc1ccc(-c2cnc(N)c(C(=O)c3cccnc3)n2)cn1	x	79*	x	25	67*
O=C(Nc1ccc(Cl)c(Cl)c1)N[C@@H]1CC[C@H](CCNC(=O)c2ccc(F)cc2)O[C@H]1CO	-11	x	-6	x	x
COc1ccc(Nc2ccc([N+](=O)[O-])cn2)cc1	-102	-19	-64	-31	-23
CCn1c(SCC(=O)Nc2nc3ccc(C)cc3s2)nc2c(c1=O)SC(C)C2 (stereo not given)	x	93*	x	19	34
CCC(=O)Nc1ccc2c(c1)C(=O)N(C)[C@@H]1CC[C@@H](CC(=O)N3CCCCC3)O[C@H]1CO2	-10	x	-17	x	x
Cc1ccc(-c2nn3c(C)nnc3c3ccccc23)cc1S(=O)(=O)NC(C)c1ccccc1 (stereo not given)	x	58*	x	-8	4
CN(C)/C=C1/Sc2ccccc2C1=O	x	-19	x	12	-12
COc1c(F)cccc1C1=CC(=O)C[C@H](c2ccc3c(c2)OCO3)C1	-6	-44	-21	-20	5
C[C@@H]1CN([C@@H](C)CO)C(=O)c2cc(NC(=O)CCC(F)(F)F)ccc2O[C@@H](C)CCCCO[C@H]1CN(C)S(=O)(=O)c1ccc(F)cc1	-9	x	-6	x	x
C[C@H](CO)N1C[C@H](C)[C@H](CN(C)C(=O)c2cccnc2)Oc2ncc(-c3ccc(C#N)cc3)cc2C1=O	0	x	-8	x	x
CC(Nc1ncnc2sccc12)c1ccccc1 (stereo not given)	41	54*	-5	32	24
CC(C)(C)c1cc[n+](C2=C([O-])c3ccccc3C(=O)/C2=N\S(=O)(=O)c2cccs2)cc1	18	84*	26	70*	x
COc1ccc(NC2=C(C(C)=O)C(c3ccc(OC)c(OC)c3)C(C(C)=O)C(C)(O)C2)cc1 (stereo not given)	x	54*	x	38	5
COc1ccc(-c2cc3nc(C)cc(-c4ccc(OC)cc4)n3n2)cc1	10	-3	-4	-6	-18
Cc1ccc(/C=N\NC(=O)c2csnn2)cc1	x	50*	x	9	-9
Cc1ccc(C2=NNC(c3cccc(F)c3)S2)cc1 (stereo not given)	u	65*	x	54*	26
SMILES	EWS-Fli block	TWEAK-Fn14 inh	LGR2 inh	TROY signal inh	LMP1 NFkB inh
CC(=O)c1c(C)oc2ccc(NS(=O)(=O)c3ccc(O)c(C(=O)O)c3)cc12	x	0	x	-8	3
O=C(NCCCN1CCOCC1)[C@H]1[C@H](CO)[C@H]2Cn3c(cccc3=O)[C@@H]1N2C(=O)C1CCCCC1	7	x	-12	x	x
CC(C)(C)NC(=O)c1cccc(NC(=O)c2ccc3c(c2)C(=O)N(C(C)(C)C)C3=O)c1	-3	-4	83*	57*	-31
O=C(c1ccc(F)cc1)N1[C@@H](CO)[C@@H]2c3ccccc3NC[C@@H]21	0	x	-3	x	x
CC12CCC(=O)C=C1CCC1C2CCC2(C)C(c3csc(N)n3)CCC12 (stereo not given)	8	57*	8	51*	21
O=C(NOCc1ccccc1)c1ccc(Cl)cc1	-76	66*	44	30	32
COc1nc(Nc2nc3ccccc3c(=O)[nH]2)nc2ccc(C)cc12	35	55*	52*	2	50*
C[C@@H]1CN([C@@H](C)CO)C(=O)Cc2cc(NC(=O)Nc3ccc(C(F)(F)F)cc3)ccc2O[C@H]1CN(C)Cc1ccc(Cl)c(Cl)c1	67*	x	13	x	x
O=C(C[C@H]1CC[C@@H]2[C@H](COC[C@H](O)CN2C(=O)c2cnccn2)O1)NCc1ccccc1	-1	x	-18	x	x
CC(C)NC(=O)N1CC2(C1)[C@H](c1ccccc1)[C@H](CO)N2C(=O)C1CC1	17	x	3	x	x
CCNC(=O)Nc1ccc2c(c1)C(=O)N(C)[C@H]1CC[C@H](CC(=O)NCc3cccc(F)c3)O[C@H]1CO2	4	x	7	x	x
CN1CCN(CC(=O)Nc2nc3c(s2)CCCC3)CC1	6	2	-6	-14	-1
O=c1cc(O)c2sc3nc(-c4ccccc4)cc(C(F)(F)F)c3c2[nH]1	x	2	15	-10	-8
Cc1c(CN(C)C)c2c(n1Cc1ccccc1)C(=O)c1ccccc1-2	x	62*	6	2	0
O=C(NC1CCCC1)N[C@H]1CC[C@H](CC(=O)N2CCOCC2)O[C@H]1CO	6	x	-7	x	x
O=C(COC(=O)c1ccccc1NS(=O)(=O)c1cccs1)NCC12CC3CC(CC(C3)C1)C2	-13	30	32	61*	-11
CN(C)CC(=O)Nc1ccc2c(c1)[C@H]1C[C@@H](CC(=O)NCc3cccc(F)c3)O[C@@H](CO)[C@H]1O2	6	x	-4	x	x
C[C@@H]1CCCCO[C@@H](CN(C)C(=O)c2ccncc2)[C@H](C)CN([C@@H](C)CO)C(=O)c2cc(NS(C)(=O)=O)ccc2O1	-10	x	4	x	x
CN(C)CC(=O)Nc1ccc2c(c1)[C@@H]1C[C@@H](CC(=O)NC3CCCC3)O[C@@H](CO)[C@@H]1O2	1	x	9	x	x
Cc1ccccc1S(=O)(=O)N1CC(=O)N2[C@H](C1)[C@@H](c1ccc(C#CCC(C)C)cc1)[C@@H]2CO	2	x	16	x	x
CC(C)=CCc1c(O)cc2c(c1O)C(=O)CC(c1ccccc1)O2 (stereo not given)	19	47	x	10	6
CSc1nc2ccc(N3C(=O)C4CCCCC4C3=O)cc2s1 (stereo not given)	x	107*	x	-36	-9
O=S1(=O)CC(N2CCCCC2)C(N2CCCCC2)C1 (stereo not given)	x	-15	x	-1	51*
O=C(Nc1ccc(C(=O)O)cc1)Nc1ccc([N+](=O)[O-])cc1	16	17	9	12	-3
